Data from PubChem BioAssay AID1159580 (chemical genetic matrix, 2015).
The campaign covered roughly 5,500 compounds. About 2,000 (36%) were called active. Roughly 18% stayed inconclusive and do not appear here. The list shows a part of the results. Unmarked numbers belong to inactive results. Cut-off read from the data, not from the text of the source: active = normalized growth mostly below about 0.91 (no sharp cut-off); inconclusive = no clear call, values can overlap the other calls; inactive = mostly above about 0.92.

Experiment: chemical genetic growth profiling, strain panel (AID 1159580);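 note: tested at 20 µM; growth read once vehicle control cultures reached saturation at 30 °C; 1 = growth at the plate median or of vehicle wells; lower values mean less growth of the strain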
Details: growth OD

## CC(=O)[C@@]1(O)CCC2C3CCC4=CC(=O)CC[C@]4(C)C3CC[C@@]21C (stereo partly drawn)
S. cerevisiae deletion strains, locus YJR066W, strain TOR1, active compounds read low
  normalized growth: 0.93
S. cerevisiae deletion strains, locus YKL009W, strain mrt4, active compounds read low
  normalized growth: 0.995
S. cerevisiae deletion strains, locus YKL068W, active compounds read low
  normalized growth: 1.01
S. cerevisiae deletion strains, locus YKL085W, strain MDH1 (second series), active compounds read low
  normalized growth: 1.02
S. cerevisiae deletion strains, locus YKL085W, strain MDH1, active compounds read low
  normalized growth: 1.02
S. cerevisiae deletion strains, locus YKL160W, strain elf1, active compounds read low
  normalized growth: 0.997
S. cerevisiae deletion strains, locus YKL190W, strain CNB1, active compounds read low
  normalized growth: 0.998
S. cerevisiae deletion strains, locus YKR001C, strain vps1, active compounds read low
  normalized growth: 1.06
S. cerevisiae deletion strains, locus YKR026C, strain gcn3, active compounds read low
  normalized growth: 0.966
S. cerevisiae deletion strains, locus YKR091W, strain srl3, active compounds read low
  normalized growth: 0.991
S. cerevisiae deletion strains, locus YLL001W, strain dnm1, active compounds read low
  normalized growth: 0.98
S. cerevisiae deletion strains, locus YLL026W, active compounds read low
  normalized growth: 0.994
S. cerevisiae deletion strains, locus YLL041C, strain sdh2, active compounds read low
  normalized growth: 0.99
S. cerevisiae deletion strains, locus YLR027C, strain aat2, active compounds read low
  normalized growth: 1
S. cerevisiae deletion strains, locus YLR039C, strain RIC1, active compounds read low
  normalized growth: 0.841
S. cerevisiae deletion strains, locus YLR058C, strain SHM2, active compounds read low
  normalized growth: 0.987
S. cerevisiae deletion strains, locus YLR102C, strain apc9, active compounds read low
  normalized growth: 1.01
S. cerevisiae deletion strains, locus YLR113W, strain HOG1, active compounds read low
  normalized growth: 0.97
S. cerevisiae deletion strains, locus YLR221C, strain rsa3, active compounds read low
  normalized growth: 1
S. cerevisiae deletion strains, locus YLR258W, strain gsy2, active compounds read low
  normalized growth: 0.993
S. cerevisiae deletion strains, locus YLR262C, strain YPT6 (second series), active compounds read low
  normalized growth: 0.823 (active)
S. cerevisiae deletion strains, locus YLR262C, strain YPT6, active compounds read low
  normalized growth: 0.805
S. cerevisiae deletion strains, locus YLR268W, strain sec22, active compounds read low
  normalized growth: 1.01
S. cerevisiae deletion strains, locus YLR320W, strain mms22, active compounds read low
  normalized growth: 0.939
S. cerevisiae deletion strains, locus YLR330W, strain CHS5, active compounds read low
  normalized growth: 1
S. cerevisiae deletion strains, locus YLR342W, strain FKS1 (second series), active compounds read low
  normalized growth: 0.987
S. cerevisiae deletion strains, locus YLR342W, strain FKS1, active compounds read low
  normalized growth: 0.989
S. cerevisiae deletion strains, locus YLR357W, strain rsc2, active compounds read low
  normalized growth: 1.01
S. cerevisiae deletion strains, locus YLR370C, strain arc18, active compounds read low
  normalized growth: 0.984
S. cerevisiae deletion strains, locus YLR371W, strain rom2, active compounds read low
  normalized growth: 1.01
S. cerevisiae deletion strains, locus YLR384C, strain iki3, active compounds read low
  normalized growth: 1.01
S. cerevisiae deletion strains, locus YLR418C, strain cdc73, active compounds read low
  normalized growth: 1.01
S. cerevisiae deletion strains, locus YML016C, strain PPZ1, active compounds read low
  normalized growth: 0.986
S. cerevisiae deletion strains, locus YML032C, strain rad52, active compounds read low
  normalized growth: 0.981
S. cerevisiae deletion strains, locus YML120C, strain ndi1, active compounds read low
  normalized growth: 1.01
S. cerevisiae deletion strains, locus YML124C, strain tub3, active compounds read low
  normalized growth: 1
S. cerevisiae deletion strains, locus YMR058W, strain fet3, active compounds read low
  normalized growth: 0.996
S. cerevisiae deletion strains, locus YMR078C, strain ctf18, active compounds read low
  normalized growth: 0.992
S. cerevisiae deletion strains, locus YMR125W, strain sto1, active compounds read low
  normalized growth: 0.984
S. cerevisiae deletion strains, locus YMR129W, active compounds read low
  normalized growth: 0.982
S. cerevisiae deletion strains, locus YMR205C, strain PFK2, active compounds read low
  normalized growth: 0.957
S. cerevisiae deletion strains, locus YMR223W, strain ubp8, active compounds read low
  normalized growth: 0.995
S. cerevisiae deletion strains, locus YMR231W, strain pep5, active compounds read low
  normalized growth: 0.996
S. cerevisiae deletion strains, locus YMR307W, strain GAS1, active compounds read low
  normalized growth: 0.97
S. cerevisiae deletion strains, locus YNL067W, strain RPL9B, active compounds read low
  normalized growth: 0.999
S. cerevisiae deletion strains, locus YNL071W, strain lat1, active compounds read low
  normalized growth: 1
S. cerevisiae deletion strains, locus YNL183C, strain NPR1, active compounds read low
  normalized growth: 0.907
S. cerevisiae deletion strains, locus YNL209W, strain ssb2, active compounds read low
  normalized growth: 0.995
S. cerevisiae deletion strains, locus YNL233W, strain BNI4, active compounds read low
  normalized growth: 1
S. cerevisiae deletion strains, locus YNL248C, strain rpa49, active compounds read low
  normalized growth: 0.999
S. cerevisiae deletion strains, locus YNL250W, strain rad50, active compounds read low
  normalized growth: 1.01
S. cerevisiae deletion strains, locus YNL271C, strain bni1, active compounds read low
  normalized growth: 1
S. cerevisiae deletion strains, locus YNL298W, strain CLA4, active compounds read low
  normalized growth: 1.01
S. cerevisiae deletion strains, locus YNL307C, strain MCK1, active compounds read low
  normalized growth: 1.01
S. cerevisiae deletion strains, locus YNL322C, strain KRE1 (second series), active compounds read low
  normalized growth: 0.996
S. cerevisiae deletion strains, locus YNL322C, strain KRE1, active compounds read low
  normalized growth: 0.994
S. cerevisiae deletion strains, locus YNR049C, strain mso1, active compounds read low
  normalized growth: 0.988
S. cerevisiae deletion strains, locus YNR052C, strain pop2, active compounds read low
  normalized growth: 1
S. cerevisiae deletion strains, locus YOL012C, strain htz1
  normalized growth: 0.769
S. cerevisiae deletion strains, locus YOL147C, strain pex11, active compounds read low
  normalized growth: 1.01
S. cerevisiae deletion strains, locus YOR001W, strain rrp6, active compounds read low
  normalized growth: 1
S. cerevisiae deletion strains, locus YOR061W, strain CKA2, active compounds read low
  normalized growth: 0.993
S. cerevisiae deletion strains, locus YOR069W, strain VPS5, active compounds read low
  normalized growth: 0.996
S. cerevisiae deletion strains, locus YOR070C, strain gyp1, active compounds read low
  normalized growth: 0.994
S. cerevisiae deletion strains, locus YOR080W, strain dia2, active compounds read low
  normalized growth: 0.991
S. cerevisiae deletion strains, locus YOR083W, strain WHI5, active compounds read low
  normalized growth: 1
S. cerevisiae deletion strains, locus YOR106W, strain vam3, active compounds read low
  normalized growth: 1.02
S. cerevisiae deletion strains, locus YOR136W, strain idh2, active compounds read low
  normalized growth: 1.01
S. cerevisiae deletion strains, locus YOR144C, strain elg1, active compounds read low
  normalized growth: 1
S. cerevisiae deletion strains, locus YOR184W, strain ser1, active compounds read low
  normalized growth: 0.943
S. cerevisiae deletion strains, locus YOR231W, strain MKK1, active compounds read low
  normalized growth: 0.965
S. cerevisiae deletion strains, locus YOR265W, strain rbl2, active compounds read low
  normalized growth: 1
S. cerevisiae deletion strains, locus YOR270C, strain vph1, active compounds read low
  normalized growth: 0.974
S. cerevisiae deletion strains, locus YOR290C, strain snf2, active compounds read low
  normalized growth: 0.953
S. cerevisiae deletion strains, locus YOR316C, strain cot1, active compounds read low
  normalized growth: 1
S. cerevisiae deletion strains, locus YPL051W, strain arl3, active compounds read low
  normalized growth: 0.995
S. cerevisiae deletion strains, locus YPL055C, strain LGE1, active compounds read low
  normalized growth: 1.02
S. cerevisiae deletion strains, locus YPL078C, strain atp4, active compounds read low
  normalized growth: 0.997
S. cerevisiae deletion strains, locus YPL106C, strain sse1, active compounds read low
  normalized growth: 1.02
S. cerevisiae deletion strains, locus YPL240C, strain hsp82, active compounds read low
  normalized growth: 0.987
S. cerevisiae deletion strains, locus YPL241C, strain CIN2, active compounds read low
  normalized growth: 0.995
S. cerevisiae deletion strains, locus YPL256C, strain CLN2, active compounds read low
  normalized growth: 0.96
S. cerevisiae deletion strains, locus YPR119W, strain clb2, active compounds read low
  normalized growth: 1
S. cerevisiae deletion strains, locus YPR141C, strain kar3, active compounds read low
  normalized growth: 0.992
S. cerevisiae deletion strains, locus YPR163C, strain tif3, active compounds read low
  normalized growth: 0.998
S. cerevisiae deletion strains, locus YPR167C, strain met16, active compounds read low
  normalized growth: 1
S. cerevisiae deletion strains, strain wtn01, active compounds read low
  normalized growth: 1.05
S. cerevisiae strains, strain wild type, active compounds read low
  normalized growth: 0.991
